Tau fluor cs: counter-screen for tau fibril formation inhibitors. Potency, µM (titrated, usually from 57.7 µM), for the others: at the top dose activity change, negative = decrease. AID 1463. tau K18 P301L Alexa594 fluorescence, heparin fibrillization. 280,000 compounds, 0.93% hits; further: nearly all actives have a fitted effect of over 55% in size
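Human tau K18 P301L (15 uM unlabeled, 0.24 uM Alexa 594-labeled) in 100 mM sodium acetate pH 7 with 20 uM heparin, 6 hr at 37 C. ThT 30 uM added, 1 hr ambient; Alexa 594 FP and total fluorescence read at 555/632 nm.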
Sfp inh: blocks B. subtilis Sfp PPTase activity. Biochemical Sfp PPTase activity, qHTS. Potency, µM, for inactives: largest response in the series, negative = inhibition, usual class: inhibitors. 310,000 compounds, 3.5% hits;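 further: the enzyme is Sfp with the accession as filed and its product quenches rhodamine fluorescence; 0% = enzyme reaction without inhibitor and -100% = no enzyme wells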
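With Hepes-Na pH 7.6 buffer containing 10 mM MgCl2, Sfp (15 nM) modified BHQ-2-YbbR (12.5 uM) using rhodamine-CoA (5 uM). Two reads 30 minutes apart at 525/598 nm yielded each well's rate.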
Tau FP inhib: inhibitors of human tau fibril formation; P10636; K18 P301L tau heparin fibrillization, Alexa594 FP, 6 h; Potency, µM (series often up to 57.7 µM), for the others: at the top dose activity, negative = inhibition, actives largely listed as inhibitors; 280,000 compounds, 0.39% hits; AID 1468; further: nearly all actives have a fitted effect of over 55% in size
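Steps: dispense K18 P301L tau (15 uM plus 0.24 uM Alexa 594 tracer, final) in pH 7 sodium acetate; add compound; add heparin (20 uM final); incubate 6 hr, 37 C; add ThT (30 uM final); after 1 hr ambient, read FP.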
Tau ThT inhib: tau fibrillization inhibition (ThT binding); P10636; recombinant tau K18 P301L, heparin-induced fibrillization, ThT fluorescence; Potency, µM (highest dose often 57.4 µM), inactives show at the top dose activity, negative = inhibition, hits mostly inhibitors; 270,000 compounds, 2.1% hits; AID 1460; further: nearly all actives have a fitted effect of over 55% in size
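Using a mix of unlabeled (15 uM) and Alexa 594-labeled (0.24 uM) tau K18 P301L, heparin-triggered fibrillization over 6 hr at 37 C was scored by ThT fluorescence.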
PLK1 PBD inh: blocks phosphopeptide binding to human PLK1 polo-box domain; 360,000 compounds, 2.8% hits; Potency, µM, for inactives: max response, negative = inhibition, usual class: inhibitors; Plk1 PBD binding of FITC phosphopeptide, fluorescence polarization; P53350; further: series mostly up to about 57 µM; nearly all actives have a fitted effect of over 65% in size
Target sequence (P53350 whole entry, looked up, the tested form may be a part): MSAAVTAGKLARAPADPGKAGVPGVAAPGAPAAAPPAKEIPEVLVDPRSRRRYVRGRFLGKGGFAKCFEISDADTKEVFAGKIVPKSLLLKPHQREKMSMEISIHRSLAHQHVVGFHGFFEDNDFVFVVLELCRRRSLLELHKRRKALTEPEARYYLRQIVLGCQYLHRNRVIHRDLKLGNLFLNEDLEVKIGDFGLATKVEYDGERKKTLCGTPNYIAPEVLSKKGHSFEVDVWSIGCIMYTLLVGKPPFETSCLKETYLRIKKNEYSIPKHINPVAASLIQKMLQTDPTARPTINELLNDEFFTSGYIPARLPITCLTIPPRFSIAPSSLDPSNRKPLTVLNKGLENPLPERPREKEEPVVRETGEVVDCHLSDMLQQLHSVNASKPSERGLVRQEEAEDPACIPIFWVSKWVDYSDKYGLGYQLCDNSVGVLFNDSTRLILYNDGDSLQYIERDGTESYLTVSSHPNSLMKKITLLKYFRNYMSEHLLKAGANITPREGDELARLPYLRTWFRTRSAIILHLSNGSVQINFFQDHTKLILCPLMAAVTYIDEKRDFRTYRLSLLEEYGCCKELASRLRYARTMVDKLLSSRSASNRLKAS
VDR inhibitor: inhibitors of human vitamin D receptor; P11473; AID 504847; VDR-SRC2-3 peptide fluorescence polarization, 2 h; Potency, µM, for the others: max response, negative = inhibition, actives largely listed as inhibitors; 400,000 compounds, 0.93% hits
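Compounds are added to VDR with labelled SRC2-3 coactivator peptide and held 2 h at room temperature. Inhibition of the VDR–peptide interaction is then read as a change in fluorescence polarization.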
Starred values were filed as active, the others as inactive; ? = inconclusive; nt = no result given; [ ] = remark or other dose. Only some compounds are listed: those with a hit (about 6% of all), similar ones and a draw of the others. The call rests on the fitted dose curve; in most records, active means well fitted curve in the direction sought with a large enough effect; inconclusive means small, poorly fitted or top-dose-only effect, or another doubt; inactive means no such curve, though single readings can be large; an effect the other way counts as inactive or inconclusive. Unless noted, on the % scale 0 is the no-effect control and ±100 the full control effect; potency means the concentration at half of the fitted maximal effect.

SMILES	Tau fluor cs	Sfp inh	Tau FP inhib	Tau ThT inhib	PLK1 PBD inh	VDR inhibitor
CC1CCCN(CCOCCOc2ccc(Br)cc2Cl)C1 (stereo not drawn)	-6%	-25%	0%	-7%	-10%	-22%
COc1ccc(NC(=O)Cc2cccc(F)c2)cc1S(=O)(=O)Nc1ccccc1Cl	14µM*[quencher]	18%	?	nt	1%	0%
O=S(=O)(c1ccc2nc(Nc3cccc(F)c3)ccc2c1)N1CCCC1	?	nt	?	?	nt	24%
Cc1ccc(C(C)C)cc1NC(=O)Nc1ccc([N+](=O)[O-])cc1	7.9µM*[quencher]	21%	32µM*	?	4%	1%
COc1ccccc1C(=O)Nc1ccc2c(c1)nc1n2CCN(C2CCCCC2)C1	nt	-5%	nt	nt	17µM*	?
Cc1ccc(S(=O)(=O)/N=C(/Sc2ccccc2C(=O)O)c2ccccc2)cc1	nt	79µM*	nt	nt	19µM*	3%
O=C(O)CCCN1C(=O)C(=O)/C(=C(/O)c2ccc(Cl)cc2)C1c1ccccc1 (stereo not drawn)	-4%	19%	1%	-4%	-30%	10%
O=[N+]([O-])c1ccc(SNc2ccccc2)c([N+](=O)[O-])c1	nt	nt	nt	nt	-14%	-9%
CC(=O)N1CCC2(CC1)OC(=O)C(C)=C2C(=O)NCc1ccc(Cl)cc1	2%	nt	-1%	7%	nt	-5%
CCC(=O)Nc1c2c(nn1-c1ccccc1C)CSC2	4%	56µM*	-13%	?	-11%	4%
O=C(CN1CC(=O)Oc2ccccc21)NCc1ccco1	-9%	56µM*	-8%	-20%	-25%	-4%
COc1cccc(CN2CCN(C(=O)c3cccc(OC)c3)CC2)c1	nt	79µM*	nt	nt	-1%	-3%
O=C1NC2C3CC(c4ccccc43)C12 (stereo not drawn)	nt	nt	nt	nt	-4%	nt
CCCCCS(=O)(=O)CCCCCCCCCCn1c(-c2ccc(O)cc2)c(C)c2cc(O)ccc21	7.9µM*[quencher]	44%	?	?	nt	nt
Cc1ccc(-n2c(=O)c3c4c(sc3n(Cc3ccccc3C)c2=O)CCC4)cc1C	-9%	nt	3%	-3%	nt	7%
C[C@@]1(O)C(O)[C@@H](CO)O[C@H]1n1cnc2c(NC3CCCC3)nc(Cl)nc21 (stereo partly drawn)	-10%	12%	-3%	-3%	nt	nt
Cn1nnc(NC(=O)c2ccco2)n1	2%	19%	-1%	-1%	-1%	23%
NS(=O)(=O)c1ccc(NC(=S)NC2CC2)cc1	15%	10µM*	3%	4%	?	-4%
COc1ccccc1C(=O)NCc1nc2cccnc2n1Cc1ccc(F)cc1	-12%	nt	-4%	-7%	nt	-3%
Cc1ccc(S(=O)(=O)N2[C@@H](c3ccc(Br)cc3)C(C(=O)O)=CC[C@H]2c2cccc(Cl)c2)cc1	nt	nt	nt	nt	?	-12%
COc1ccc(/C=C/C(=O)c2cccs2)c(OC)c1	-11%	?	6%	?	nt	11µM*
CCOC(=O)N1CCc2c(sc3c2C(=O)NC(c2ccccc2)N3)C1 (stereo not drawn)	-28%	56µM*	?	28µM*	?	-27%
COc1ccc(OC)c(C2=Nn3c(nnc3-c3cc(OC)ccc3OC)SC2)c1	nt	3%	nt	nt	nt	nt
FC(F)(F)c1cccc(NC(=S)NCc2ccc(Cl)cc2)c1	?	19%	?	5%	-20%	-20%
Cc1cccc(C)c1NC(=S)N(c1ccccc1)C(C)C	-4%	8%	1%	2%	30µM*	7%
CC(=O)Nc1ccc2c(c1)C(=O)c1cccc(C(=O)O)c1-2	nt	nt	nt	nt	6%	-14%
CCc1ccc(CNC(=O)C2CCCN(S(=O)(=O)c3ccc4c(ccn4C)c3)C2)cc1 (stereo not drawn)	-16%	nt	-10%	-4%	nt	5%
CNc1cc(-c2ccccc2C)ncn1	nt	79µM*	nt	nt	nt	50µM*
COc1cc(CN2CCN(Cc3ccc(C(F)(F)F)cc3)CC2)cc(OC)c1OC	nt	20µM*	nt	nt	-6%	-8%
